Data from ChEMBL document CHEMBL1961873, “Compounds: GSK PKIS; Assays: Nanosyn kinase panel” (2012).

How the values were obtained:
[1] = molecular target: Protein kinase C gamma type (Homo sapiens) (UniProt P05129); details: at 1 µM;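 also: each value is an averaged percent inhibition of the enzyme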
[2] = molecular target: T1, Protein kinase C iota type (Homo sapiens) (UniProt P41743); details: at 0.1 µM
T1 sequence (whole entry): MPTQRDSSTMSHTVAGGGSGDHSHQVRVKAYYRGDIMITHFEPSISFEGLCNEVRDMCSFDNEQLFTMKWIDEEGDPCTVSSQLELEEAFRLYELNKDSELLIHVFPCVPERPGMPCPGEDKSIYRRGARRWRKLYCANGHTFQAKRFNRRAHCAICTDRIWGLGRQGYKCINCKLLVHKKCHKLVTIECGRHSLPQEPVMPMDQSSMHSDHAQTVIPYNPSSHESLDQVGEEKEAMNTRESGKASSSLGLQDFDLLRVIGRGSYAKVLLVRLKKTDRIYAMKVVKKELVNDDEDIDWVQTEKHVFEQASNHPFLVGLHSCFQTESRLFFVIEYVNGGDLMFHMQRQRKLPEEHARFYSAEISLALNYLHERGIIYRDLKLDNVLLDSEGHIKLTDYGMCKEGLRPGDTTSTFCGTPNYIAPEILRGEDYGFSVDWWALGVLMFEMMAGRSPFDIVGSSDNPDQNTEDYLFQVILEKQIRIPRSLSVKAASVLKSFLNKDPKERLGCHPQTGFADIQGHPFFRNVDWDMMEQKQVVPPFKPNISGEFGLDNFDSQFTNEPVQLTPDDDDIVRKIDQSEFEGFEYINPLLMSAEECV

[3] = molecular target: T1, Protein kinase C iota type (Homo sapiens); details: at 1 µM
[4] = molecular target: Protein kinase C theta type (Homo sapiens) (UniProt Q04759); details: at 0.1 µM
Sequence of Protein kinase C theta type (Homo sapiens) (Q04759 whole entry, looked up): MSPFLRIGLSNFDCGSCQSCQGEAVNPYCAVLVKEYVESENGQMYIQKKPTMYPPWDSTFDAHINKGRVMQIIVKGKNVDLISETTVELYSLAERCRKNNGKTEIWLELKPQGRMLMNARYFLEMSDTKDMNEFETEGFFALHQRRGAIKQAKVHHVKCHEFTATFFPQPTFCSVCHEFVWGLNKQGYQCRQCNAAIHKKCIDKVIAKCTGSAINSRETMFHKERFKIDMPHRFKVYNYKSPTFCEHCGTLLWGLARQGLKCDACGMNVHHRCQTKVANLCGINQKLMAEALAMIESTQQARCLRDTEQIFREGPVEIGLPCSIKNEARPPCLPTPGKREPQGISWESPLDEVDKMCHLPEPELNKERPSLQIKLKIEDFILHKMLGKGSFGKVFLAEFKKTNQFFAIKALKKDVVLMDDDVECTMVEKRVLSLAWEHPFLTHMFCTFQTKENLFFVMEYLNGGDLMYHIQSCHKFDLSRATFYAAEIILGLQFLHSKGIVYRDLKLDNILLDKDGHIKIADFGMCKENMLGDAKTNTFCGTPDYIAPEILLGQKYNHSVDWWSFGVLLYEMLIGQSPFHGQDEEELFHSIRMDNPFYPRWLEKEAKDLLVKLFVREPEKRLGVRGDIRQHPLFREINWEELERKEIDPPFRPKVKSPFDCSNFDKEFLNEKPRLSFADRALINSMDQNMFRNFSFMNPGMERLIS

[5] = molecular target: Protein kinase C theta type (Homo sapiens) (UniProt Q04759); details: at 1 µM
[6] = molecular target: Protein kinase C beta type (Homo sapiens) (UniProt P05771); details: at 0.1 µM
Sequence of Protein kinase C beta type (Homo sapiens) (P05771 2-671 limits assumed): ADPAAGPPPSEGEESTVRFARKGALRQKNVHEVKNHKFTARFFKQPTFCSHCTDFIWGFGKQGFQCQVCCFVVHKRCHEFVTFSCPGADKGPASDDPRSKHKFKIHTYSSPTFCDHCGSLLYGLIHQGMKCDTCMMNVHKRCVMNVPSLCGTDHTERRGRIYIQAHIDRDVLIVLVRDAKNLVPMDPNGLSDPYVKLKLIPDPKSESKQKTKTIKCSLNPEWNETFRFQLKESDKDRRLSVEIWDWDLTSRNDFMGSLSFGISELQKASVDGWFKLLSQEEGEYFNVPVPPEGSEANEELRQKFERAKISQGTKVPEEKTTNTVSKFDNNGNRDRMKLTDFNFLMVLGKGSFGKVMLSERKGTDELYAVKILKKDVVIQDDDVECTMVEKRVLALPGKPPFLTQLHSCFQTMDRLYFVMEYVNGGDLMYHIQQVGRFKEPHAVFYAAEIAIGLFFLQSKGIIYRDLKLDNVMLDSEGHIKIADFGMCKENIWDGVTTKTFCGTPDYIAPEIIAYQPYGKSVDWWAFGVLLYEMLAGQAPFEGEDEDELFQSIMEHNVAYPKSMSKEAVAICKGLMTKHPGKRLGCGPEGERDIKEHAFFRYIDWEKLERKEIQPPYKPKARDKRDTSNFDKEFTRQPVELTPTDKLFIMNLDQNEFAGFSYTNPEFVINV

[7] = molecular target: Protein kinase C beta type (Homo sapiens) (UniProt P05771); details: at 1 µM
[8] = molecular target: T2, Serine/threonine-protein kinase D1 (Homo sapiens) (UniProt Q15139); details: at 0.1 µM
T2 sequence (whole entry): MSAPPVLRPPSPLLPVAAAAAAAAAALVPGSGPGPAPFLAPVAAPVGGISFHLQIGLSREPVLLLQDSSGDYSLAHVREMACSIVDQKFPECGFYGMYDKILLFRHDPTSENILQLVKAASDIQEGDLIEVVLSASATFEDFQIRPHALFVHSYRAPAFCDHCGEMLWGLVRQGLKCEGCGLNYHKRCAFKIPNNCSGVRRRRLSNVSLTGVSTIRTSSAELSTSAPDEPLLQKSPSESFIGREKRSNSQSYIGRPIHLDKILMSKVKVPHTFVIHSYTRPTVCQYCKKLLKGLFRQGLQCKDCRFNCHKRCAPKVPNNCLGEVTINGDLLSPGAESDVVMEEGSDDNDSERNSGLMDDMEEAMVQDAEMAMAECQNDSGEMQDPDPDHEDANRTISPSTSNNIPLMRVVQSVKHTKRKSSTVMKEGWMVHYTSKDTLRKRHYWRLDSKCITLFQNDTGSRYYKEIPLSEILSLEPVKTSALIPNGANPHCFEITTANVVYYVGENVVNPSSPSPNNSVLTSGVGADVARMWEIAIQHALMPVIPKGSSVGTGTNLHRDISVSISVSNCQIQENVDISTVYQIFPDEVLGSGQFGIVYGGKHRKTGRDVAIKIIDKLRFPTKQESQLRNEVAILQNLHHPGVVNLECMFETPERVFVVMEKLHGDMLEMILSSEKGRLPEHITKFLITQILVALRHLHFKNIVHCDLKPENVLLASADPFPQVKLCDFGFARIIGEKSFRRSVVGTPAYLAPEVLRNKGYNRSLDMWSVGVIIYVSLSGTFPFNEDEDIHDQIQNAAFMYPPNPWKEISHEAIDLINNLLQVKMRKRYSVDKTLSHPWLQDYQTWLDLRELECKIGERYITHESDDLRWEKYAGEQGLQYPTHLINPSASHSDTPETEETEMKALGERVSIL

[9] = molecular target: T2, Serine/threonine-protein kinase D1 (Homo sapiens); details: at 1 µM
[10] = molecular target: T3, Serine/threonine-protein kinase D2 (Homo sapiens) (UniProt Q9BZL6); details: at 0.1 µM
T3 sequence (whole entry): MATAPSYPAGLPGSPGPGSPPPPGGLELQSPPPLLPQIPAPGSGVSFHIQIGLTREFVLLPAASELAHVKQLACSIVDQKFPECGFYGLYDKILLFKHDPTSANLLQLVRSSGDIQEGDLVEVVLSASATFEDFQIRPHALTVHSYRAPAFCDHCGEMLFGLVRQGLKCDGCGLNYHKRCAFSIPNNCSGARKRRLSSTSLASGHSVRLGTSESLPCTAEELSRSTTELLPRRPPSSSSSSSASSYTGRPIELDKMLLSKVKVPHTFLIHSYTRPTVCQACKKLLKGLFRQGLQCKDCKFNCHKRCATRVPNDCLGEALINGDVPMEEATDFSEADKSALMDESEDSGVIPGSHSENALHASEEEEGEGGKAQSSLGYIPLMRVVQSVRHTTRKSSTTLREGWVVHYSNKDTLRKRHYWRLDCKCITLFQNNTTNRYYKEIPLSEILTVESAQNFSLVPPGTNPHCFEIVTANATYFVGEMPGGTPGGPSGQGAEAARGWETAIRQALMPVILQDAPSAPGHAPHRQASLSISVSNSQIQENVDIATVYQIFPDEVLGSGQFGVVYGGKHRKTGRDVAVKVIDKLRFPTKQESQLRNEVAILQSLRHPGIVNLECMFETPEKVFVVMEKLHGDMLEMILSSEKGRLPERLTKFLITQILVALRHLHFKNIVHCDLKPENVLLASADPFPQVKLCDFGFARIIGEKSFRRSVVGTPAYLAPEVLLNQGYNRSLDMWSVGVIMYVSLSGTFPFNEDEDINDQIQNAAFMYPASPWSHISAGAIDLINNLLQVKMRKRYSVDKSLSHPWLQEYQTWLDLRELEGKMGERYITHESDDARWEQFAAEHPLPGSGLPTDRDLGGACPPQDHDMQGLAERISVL

[11] = molecular target: T3, Serine/threonine-protein kinase D2 (Homo sapiens); details: at 1 µM
[12] = molecular target: T4, Serine/threonine-protein kinase D3 (Homo sapiens) (UniProt O94806); details: at 0.1 µM
T4 sequence (whole entry): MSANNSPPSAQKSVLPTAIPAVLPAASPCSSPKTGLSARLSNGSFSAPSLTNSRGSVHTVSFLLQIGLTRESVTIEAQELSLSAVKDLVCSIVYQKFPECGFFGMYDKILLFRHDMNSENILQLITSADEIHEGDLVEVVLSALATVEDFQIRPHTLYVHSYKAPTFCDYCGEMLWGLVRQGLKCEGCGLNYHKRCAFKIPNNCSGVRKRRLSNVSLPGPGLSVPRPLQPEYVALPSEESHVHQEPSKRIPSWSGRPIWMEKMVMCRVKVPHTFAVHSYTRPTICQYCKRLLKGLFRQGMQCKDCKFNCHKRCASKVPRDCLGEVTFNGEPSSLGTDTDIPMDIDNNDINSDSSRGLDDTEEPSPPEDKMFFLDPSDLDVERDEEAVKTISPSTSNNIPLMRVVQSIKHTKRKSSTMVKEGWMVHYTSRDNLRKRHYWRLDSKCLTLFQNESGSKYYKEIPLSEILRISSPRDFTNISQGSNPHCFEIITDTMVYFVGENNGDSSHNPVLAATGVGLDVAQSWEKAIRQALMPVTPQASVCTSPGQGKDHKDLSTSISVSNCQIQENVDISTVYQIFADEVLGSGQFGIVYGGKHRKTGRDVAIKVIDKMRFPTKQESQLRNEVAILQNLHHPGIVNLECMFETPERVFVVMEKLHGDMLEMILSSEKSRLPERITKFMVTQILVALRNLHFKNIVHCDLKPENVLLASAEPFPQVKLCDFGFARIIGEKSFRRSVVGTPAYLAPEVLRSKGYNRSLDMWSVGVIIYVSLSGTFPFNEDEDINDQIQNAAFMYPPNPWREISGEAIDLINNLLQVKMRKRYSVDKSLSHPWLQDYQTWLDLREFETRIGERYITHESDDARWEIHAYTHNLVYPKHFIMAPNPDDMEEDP

[13] = molecular target: T4, Serine/threonine-protein kinase D3 (Homo sapiens); details: at 1 µM
[14] = molecular target: T5, cGMP-dependent protein kinase 1 (Homo sapiens) (UniProt Q13976); details: at 0.1 µM
T5 sequence (whole entry): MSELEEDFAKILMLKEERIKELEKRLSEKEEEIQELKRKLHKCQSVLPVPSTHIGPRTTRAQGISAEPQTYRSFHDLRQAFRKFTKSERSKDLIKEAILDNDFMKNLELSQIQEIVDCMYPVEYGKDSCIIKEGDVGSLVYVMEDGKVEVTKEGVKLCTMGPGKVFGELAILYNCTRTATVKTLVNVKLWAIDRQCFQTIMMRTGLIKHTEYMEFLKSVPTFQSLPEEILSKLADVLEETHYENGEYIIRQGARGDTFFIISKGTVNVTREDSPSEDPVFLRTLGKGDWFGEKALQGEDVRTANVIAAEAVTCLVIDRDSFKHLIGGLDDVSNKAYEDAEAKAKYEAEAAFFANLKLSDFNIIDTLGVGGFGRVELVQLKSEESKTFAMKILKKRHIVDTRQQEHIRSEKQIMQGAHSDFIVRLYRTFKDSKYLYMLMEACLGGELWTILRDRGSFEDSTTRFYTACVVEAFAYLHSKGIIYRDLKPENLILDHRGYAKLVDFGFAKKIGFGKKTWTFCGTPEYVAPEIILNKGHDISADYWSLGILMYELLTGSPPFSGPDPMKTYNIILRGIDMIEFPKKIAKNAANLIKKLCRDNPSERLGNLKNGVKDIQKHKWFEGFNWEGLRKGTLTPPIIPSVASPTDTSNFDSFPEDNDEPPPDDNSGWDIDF

[15] = molecular target: T5, cGMP-dependent protein kinase 1 (Homo sapiens); details: at 1 µM
[16] = molecular target: T6, cGMP-dependent protein kinase 2 (Homo sapiens) (UniProt Q13237); details: at 0.1 µM
T6 sequence (whole entry): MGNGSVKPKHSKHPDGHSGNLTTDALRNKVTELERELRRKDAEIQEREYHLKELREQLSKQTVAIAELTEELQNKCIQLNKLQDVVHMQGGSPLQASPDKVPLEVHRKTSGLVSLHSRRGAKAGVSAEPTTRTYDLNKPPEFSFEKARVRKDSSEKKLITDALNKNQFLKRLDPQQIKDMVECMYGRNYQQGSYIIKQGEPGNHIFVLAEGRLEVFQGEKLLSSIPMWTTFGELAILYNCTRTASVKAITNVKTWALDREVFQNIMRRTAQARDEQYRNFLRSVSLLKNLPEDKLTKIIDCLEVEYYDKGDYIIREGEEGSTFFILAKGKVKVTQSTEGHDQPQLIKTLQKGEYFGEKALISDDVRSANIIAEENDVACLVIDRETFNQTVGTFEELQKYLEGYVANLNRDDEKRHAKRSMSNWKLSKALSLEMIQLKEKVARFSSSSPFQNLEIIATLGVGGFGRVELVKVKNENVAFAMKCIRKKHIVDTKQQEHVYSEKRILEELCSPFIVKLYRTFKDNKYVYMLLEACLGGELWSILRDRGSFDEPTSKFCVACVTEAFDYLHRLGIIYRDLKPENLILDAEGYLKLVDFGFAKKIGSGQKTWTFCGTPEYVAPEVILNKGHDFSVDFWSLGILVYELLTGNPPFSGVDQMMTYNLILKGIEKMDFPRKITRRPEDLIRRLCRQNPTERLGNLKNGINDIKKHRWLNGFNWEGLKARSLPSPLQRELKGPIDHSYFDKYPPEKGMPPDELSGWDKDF

[17] = molecular target: T6, cGMP-dependent protein kinase 2 (Homo sapiens); details: at 1 µM
[18] = molecular target: T7, cAMP-dependent protein kinase catalytic subunit PRKX (Homo sapiens) (UniProt P51817); details: at 0.1 µM
T7 sequence (whole entry): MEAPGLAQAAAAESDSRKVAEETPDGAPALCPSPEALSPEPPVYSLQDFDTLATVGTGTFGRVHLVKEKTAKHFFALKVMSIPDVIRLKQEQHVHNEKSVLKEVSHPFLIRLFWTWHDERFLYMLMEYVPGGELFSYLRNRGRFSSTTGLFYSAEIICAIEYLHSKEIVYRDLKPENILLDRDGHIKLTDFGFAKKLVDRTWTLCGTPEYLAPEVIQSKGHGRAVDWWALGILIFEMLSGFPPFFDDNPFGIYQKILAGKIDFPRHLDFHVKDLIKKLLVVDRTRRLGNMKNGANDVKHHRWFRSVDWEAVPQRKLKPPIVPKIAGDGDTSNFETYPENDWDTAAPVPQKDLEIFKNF

[19] = molecular target: T7, cAMP-dependent protein kinase catalytic subunit PRKX (Homo sapiens); details: at 1 µM
[20] = molecular target: Rho-associated protein kinase 1 (Homo sapiens) (UniProt Q13464); details: at 0.1 µM;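 also: values are mean percent inhibition of ROCK1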
Sequence of Rho-associated protein kinase 1 (Homo sapiens) (Q13464 2-1354 limits assumed): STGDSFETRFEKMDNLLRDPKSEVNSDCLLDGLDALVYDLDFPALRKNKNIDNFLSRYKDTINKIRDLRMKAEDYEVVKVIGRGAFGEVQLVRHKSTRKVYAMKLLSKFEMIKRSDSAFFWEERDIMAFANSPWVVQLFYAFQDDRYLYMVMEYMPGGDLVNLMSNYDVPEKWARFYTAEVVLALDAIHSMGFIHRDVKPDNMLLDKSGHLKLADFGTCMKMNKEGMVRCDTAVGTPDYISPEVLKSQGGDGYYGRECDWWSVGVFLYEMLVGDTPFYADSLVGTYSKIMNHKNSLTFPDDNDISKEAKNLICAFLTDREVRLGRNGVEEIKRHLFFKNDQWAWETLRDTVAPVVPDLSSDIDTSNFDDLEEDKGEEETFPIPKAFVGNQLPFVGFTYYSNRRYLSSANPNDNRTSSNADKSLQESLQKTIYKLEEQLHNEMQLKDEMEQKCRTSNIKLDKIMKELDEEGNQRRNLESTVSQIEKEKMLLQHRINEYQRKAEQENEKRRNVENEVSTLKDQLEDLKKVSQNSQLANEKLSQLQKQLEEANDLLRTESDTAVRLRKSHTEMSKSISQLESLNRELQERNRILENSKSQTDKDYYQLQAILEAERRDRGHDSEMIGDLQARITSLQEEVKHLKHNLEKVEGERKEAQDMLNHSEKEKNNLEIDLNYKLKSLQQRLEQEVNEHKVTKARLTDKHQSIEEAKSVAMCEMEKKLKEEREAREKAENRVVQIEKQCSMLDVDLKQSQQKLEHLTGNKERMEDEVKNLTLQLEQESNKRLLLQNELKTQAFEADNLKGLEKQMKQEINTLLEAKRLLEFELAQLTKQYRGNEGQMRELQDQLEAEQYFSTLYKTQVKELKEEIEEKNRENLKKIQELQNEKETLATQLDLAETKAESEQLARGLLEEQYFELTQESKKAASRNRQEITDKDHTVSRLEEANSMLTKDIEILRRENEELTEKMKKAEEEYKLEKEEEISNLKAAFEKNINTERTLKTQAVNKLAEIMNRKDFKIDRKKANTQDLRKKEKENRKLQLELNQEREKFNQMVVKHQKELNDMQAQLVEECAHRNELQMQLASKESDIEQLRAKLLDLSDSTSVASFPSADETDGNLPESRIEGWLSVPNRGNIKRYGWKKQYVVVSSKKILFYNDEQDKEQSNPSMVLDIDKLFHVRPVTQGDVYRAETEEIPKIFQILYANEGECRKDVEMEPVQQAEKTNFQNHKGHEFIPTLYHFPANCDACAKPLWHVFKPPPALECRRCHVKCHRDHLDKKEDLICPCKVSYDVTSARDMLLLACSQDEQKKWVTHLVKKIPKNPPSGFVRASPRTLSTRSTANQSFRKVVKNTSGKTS

Structure (SMILES)	inhibition [1]	inhibition [2]	inhibition [3]	inhibition [4]	inhibition [5]	inhibition [6]	inhibition [7]	inhibition [8]	inhibition [9]	inhibition [10]	inhibition [11]	inhibition [12]	inhibition [13]	inhibition [14]	inhibition [15]	inhibition [16]	inhibition [17]	inhibition [18]	inhibition [19]	inhibition [20]
COc1cc2c(cc1Nc1nc(N3CCc4ccccc43)c3cc[nH]c3n1)N(C(=O)CN(C)C)CC2	5.19%	1.44%	3.35%	1.03%	-0.74%	1.14%	1.29%	1.69%	3.76%	1.71%	3.6%	1.51%	4.37%	2.84%	2.75%	2.18%	2.75%	0.6%	-1.42%	0.33%
CS(=O)(=O)CCNCc1ccc(-c2ccc3ncnc(Nc4ccc(OCc5ccccc5)c(Cl)c4)c3c2)o1	0.93%	0.76%	1.11%	0.62%	0.16%	-0.28%	0.08%	-0.53%	0.36%	-0.95%	-0.61%	-0.81%	-0.48%	1.06%	2%	0.55%	1.26%	0.78%	0.52%	1.32%
O=C1NC(=O)C(N2CCc3ccccc32)=C1c1ccc(Cl)cc1	2.33%	1.4%	3.19%	2.06%	1.93%	1.71%	1.65%	3.74%	5.59%	4.57%	4.56%	5.53%	6.02%	3.3%	4.19%	2.11%	4.33%	1.91%	0.77%	1.88%
